Results: PubChem BioAssay (EPA / NIEHS)
The source made the active and inactive calls. Rule for the calls: active = hit-call score of the fitted dose curve at least 0.9, where 1 is the maximum; inactive = score below 0.9.

How the values were obtained:
[1] = Tanguay_ZF_120hpf_TCHR: Oregon State University Tanguay Lab 120 Hour Post-fertilization zebrafish Assay for Touch Responsive (AID 2284403)
In short: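 Dechorionated Tropical 5D wild-type zebrafish embryos, one per well from 6 hpf, were statically exposed to 120 hpf at 28 °C (0.64% DMSO). Touch response was scored present/absent at 120 hpf and not scored in dead larvae.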

[2] = Tanguay_ZF_120hpf_ANY: Oregon State University Tanguay Lab 120 Hour Post-fertilization zebrafish Assay for Any Mortality and Malformation (AID 2284404)
In short: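 Dechorionated Tropical 5D wild-type embryos, one per well from 6 hpf, static exposure in sealed, dark plates at 28C until 120 hpf, 0.64% DMSO final. Brightfield scoring of mortality and malformations as binary presence/absence, pooling 13 morphology endpoints.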

SMILES: O=C(O)C(F)(F)C(F)(F)C(F)(F)C(F)(F)C(F)(F)C(F)(F)C(F)(F)C(F)(F)C(F)(F)C(F)(F)F
- outcome [1]: inactive
- AC50 [2]: 66.5 µM (active)

SMILES: O=C(O)C(F)(F)C(F)(F)C(F)(F)C(F)(F)C(F)(F)C(F)(F)F
- outcome [1]: inactive
- outcome [2]: inactive
